Test results from PubChem BioAssay.
Entries with a potency or affinity are not part of this list. Unmarked numbers belong to inactive results.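 The calls were made as follows: active = a fitted half-maximal concentration no higher than twice the top valid tested dose, with signal falling as cells die; inconclusive = flat curve between -70% and -30%, or poor fit; inactive = the rest, including signal rising instead of falling.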

Assay: viability loss in HeLa cells – cell-based, ATP luminescence, cherry-pick samples, cytotoxicity control, dose response (AID 687004);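 also: 0% = neutral control median and -100% = staurosporine 10 µM control median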
Conditions: ATP luminescence (CellTiter-Glo), 48 h; series mostly up to 26 µM; activity change, negative = cytotoxicity: at the top concentration

Row | Compound | activity change, negative = cytotoxicity
1 | C[C@H]1CN([C@@H](C)CO)C(=O)c2cc(NS(=O)(=O)c3ccc(F)cc3)ccc2O[C@@H]1CN(C)S(=O)(=O)c1ccccc1 | 0.003%
2 | Cc1noc(C)c1S(=O)(=O)Nc1ccc2c(c1)C(=O)N([C@H](C)CO)C[C@@H](C)[C@H](CN(C)Cc1ccccc1)OCCCC[C@H](C)O2 | 1.67%
3 | CC(C)NC(=O)N(C)C[C@@H]1OCCCC[C@@H](C)Oc2ccc(NC(=O)c3ccccc3)cc2C(=O)N([C@H](C)CO)C[C@H]1C | -3.07%
4 | CCS(=O)(=O)NCC[C@@H]1CC[C@@H](NS(=O)(=O)c2cccc(F)c2)[C@@H](CO)O1 | 4.14%
5 | O=C(C[C@H]1C=C[C@H](NC(=O)C2CCC2)[C@@H](CO)O1)NC1CCC1 | 1.69%
6 | CCCNC(=O)Nc1ccc2c(c1)C(=O)N(C)C[C@H](OC)[C@@H](C)CN(Cc1cccnc1)[C@H](C)CO2 | 0.647% [at 23.5 µM]
7 | Cc1cccc(C)c1NC(=O)C(C)N1CCCC1 (centres undefined) | 18.3%
8 | O=C(NC(=S)Nc1ccc(CN2CCOCC2)cc1)c1ccc([N+](=O)[O-])cc1 | -4%
9 | CO[C@@H]1CN(C)C(=O)c2cc(NC(=O)C3CC3)ccc2OC[C@H](C)N(C(=O)c2ccncc2)C[C@H]1C | 2.97%
10 | O=C(CSc1ncnc2c1cnn2-c1ccccc1)NC1CCS(=O)(=O)C1 (centres undefined) | -8.72%
11 | Cc1cc(C(=O)NC(=S)Nc2ccccc2N2CCCC2)ccc1[N+](=O)[O-] | -10.9%
12 | COc1ccc(NC(=O)N(C)C[C@H]2OCCCC[C@@H](C)Oc3ccc(N(C)C)cc3C(=O)N([C@H](C)CO)C[C@H]2C)cc1 | -1.02%
13 | CC=Cc1ccc2n(c1=O)C[C@H]1[C@H](CO)[C@@H](C(=O)NCc3ccc4c(c3)OCO4)[C@@H]2N1C(=O)C1CC1 (mixture of isomers) | -2.41%
14 | CCC(=O)N1[C@@H]2Cn3c(ccc(C4=CCCCC4)c3=O)[C@H]1[C@@H](C(=O)N[C@H](C)c1ccccc1)[C@@H]2CO | 28.3%
15 | CCC(=O)N[C@@H]1C=C[C@H](CC(=O)NCC2CCCCC2)O[C@H]1CO | 5.09%
16 | O=C(CSc1ncnc2c1cnn2-c1ccc(Cl)cc1)NCc1ccc2c(c1)OCO2 | 5.81%
17 | CO[C@H]1CN(C)C(=O)c2ccc(NC(=O)C3CC3)cc2OC[C@@H](C)N(Cc2ccc(F)cc2)C[C@@H]1C | 2.32%
18 | C[C@@H]1CN([C@@H](C)CO)C(=O)c2cc(C3=CCCCC3)cnc2O[C@H]1CN(C)C(=O)Cc1cccnc1 | 8.62%
19 | CN(C)C(=O)c1ccc(-c2ccc([C@H]3[C@H]4CN(CCC(F)(F)F)CCCCN4[C@H]3CO)cc2)cc1 | 1.72%
20 | CC(C)NC(=O)N(C)C[C@@H]1OCCCC[C@H](C)Oc2ccc(NC(=O)Cc3ccccc3)cc2C(=O)N([C@H](C)CO)C[C@H]1C | 10.3%

Row | Compound | activity change, negative = cytotoxicity
21 | C[C@H]1CN([C@@H](C)CO)C(=O)Cc2cc(NC(=O)C3CC3)ccc2O[C@H]1CN(C)Cc1ccc(-c2ccccc2)cc1 | -3.64% [at 23.5 µM]
22 | Cc1cccc(C)c1NC(=O)C(C)N1CCCCC1 (centres undefined) | -1.54%
23 | COc1ccc(CN(C)C[C@H]2OCCCC[C@@H](C)Oc3ccc(NC(=O)c4ccccc4)cc3C(=O)N([C@H](C)CO)C[C@@H]2C)cc1 | 1.5% [at 23.5 µM]
24 | C[C@H](CO)N1C[C@H](C)[C@H](CN(C)CC2CCCCC2)Oc2ccc(NC(=O)Nc3ccc4c(c3)OCO4)cc2C1=O | 14.7% [at 23.5 µM]
25 | COc1cccc(S(=O)(=O)N2C[C@@H](O)COC[C@H]3O[C@H](CC(=O)N4CCN(C)CC4)CC[C@@H]32)c1 | 15.5%
26 | COCC(=O)N(C)C[C@@H]1Oc2ncc(C#CCC3CCCC3)cc2C(=O)N([C@@H](C)CO)C[C@H]1C | 22.1%
27 | C[C@H](CO)N1C[C@H](C)[C@H](CN(C)Cc2ccncc2)Oc2ccc(NC(=O)CCC(F)(F)F)cc2C1=O | 1.56%
28 | Cc1ccc(C)c(NC(=O)C2CCCN2C(=O)NC2CCCCC2)c1 (centres undefined) | 21.7%
29 | CO[C@H](CN(C)Cc1cc(F)ccc1F)[C@@H](C)CN([C@@H](C)CO)S(=O)(=O)c1ccc(F)cc1 | -2.82%
30 | CC(=O)NC[C@H]1[C@@H](c2ccc(C3=CCCC3)cc2)[C@@H](CO)N1C(=O)NC(C)C | 8.28%
31 | C[C@H](CO)N1C[C@H](C)[C@H](CN(C)S(=O)(=O)c2ccccc2)Oc2ccc(NS(=O)(=O)c3ccc(F)cc3)cc2C1=O | 17.6%
32 | CCOc1cc(/C=N/NC(=O)CCCC(=O)NC2CCCCC2)ccc1O | 17.5%
33 | CN1C(=O)N[C@@H]2c3ccccc3O[C@@]1(C)[C@@H]2COC(=O)c1ccccc1 | 3.24%
34 | CCS(=O)(=O)N1CCCCN2[C@H](C1)[C@@H](c1ccc(-c3ccc(C#N)cc3)cc1)[C@@H]2CO | -11.3%
35 | CO[C@H]1CN(C)C(=O)c2cc(NC(=O)c3ccccc3F)ccc2OC[C@H](C)N(C(C)=O)C[C@H]1C | -1.19%
36 | COc1ccc(NC(=O)N(C)C[C@H]2OCCCC[C@@H](C)Oc3ccc(NC(=O)c4ccccc4)cc3C(=O)N([C@@H](C)CO)C[C@H]2C)cc1 | -2.66%
37 | Cc1ccc(N(CC(N)=O)S(=O)(=O)c2ccc(F)cc2)cc1 | 11.1% [at 28.5 µM]
38 | O=C(CSc1ncnc2c1cnn2-c1ccccc1Cl)N1CCN(C(=O)c2ccco2)CC1 | 5.91%
39 | C[C@@H](NC(=O)C[C@H]1CC[C@@H](NC(=O)Cc2ccccn2)[C@@H](CO)O1)c1ccccc1 | 1.14%
